According to ChEMBL document CHEMBL3988442, “University of Dundee, Small-Polar-MMV Screening Library” (2021):

These compounds were tested against Chromo domain-containing protein 1 (Saccharomyces cerevisiae (strain ATCC 204508 / S288c) (Baker's yeast)) (UniProt P32657) (assay: ScCHD-1 Enzyme Inhibition Assay). Conditions: 30 µM.
Format: functional
Parameters: scale not given: in the data most compounds retested in dose-response had high values

Chromo domain-containing protein 1 (Saccharomyces cerevisiae (strain ATCC 204508 / S288c) (Baker's yeast)), sequence (P32657 whole entry, the tested form may be a part): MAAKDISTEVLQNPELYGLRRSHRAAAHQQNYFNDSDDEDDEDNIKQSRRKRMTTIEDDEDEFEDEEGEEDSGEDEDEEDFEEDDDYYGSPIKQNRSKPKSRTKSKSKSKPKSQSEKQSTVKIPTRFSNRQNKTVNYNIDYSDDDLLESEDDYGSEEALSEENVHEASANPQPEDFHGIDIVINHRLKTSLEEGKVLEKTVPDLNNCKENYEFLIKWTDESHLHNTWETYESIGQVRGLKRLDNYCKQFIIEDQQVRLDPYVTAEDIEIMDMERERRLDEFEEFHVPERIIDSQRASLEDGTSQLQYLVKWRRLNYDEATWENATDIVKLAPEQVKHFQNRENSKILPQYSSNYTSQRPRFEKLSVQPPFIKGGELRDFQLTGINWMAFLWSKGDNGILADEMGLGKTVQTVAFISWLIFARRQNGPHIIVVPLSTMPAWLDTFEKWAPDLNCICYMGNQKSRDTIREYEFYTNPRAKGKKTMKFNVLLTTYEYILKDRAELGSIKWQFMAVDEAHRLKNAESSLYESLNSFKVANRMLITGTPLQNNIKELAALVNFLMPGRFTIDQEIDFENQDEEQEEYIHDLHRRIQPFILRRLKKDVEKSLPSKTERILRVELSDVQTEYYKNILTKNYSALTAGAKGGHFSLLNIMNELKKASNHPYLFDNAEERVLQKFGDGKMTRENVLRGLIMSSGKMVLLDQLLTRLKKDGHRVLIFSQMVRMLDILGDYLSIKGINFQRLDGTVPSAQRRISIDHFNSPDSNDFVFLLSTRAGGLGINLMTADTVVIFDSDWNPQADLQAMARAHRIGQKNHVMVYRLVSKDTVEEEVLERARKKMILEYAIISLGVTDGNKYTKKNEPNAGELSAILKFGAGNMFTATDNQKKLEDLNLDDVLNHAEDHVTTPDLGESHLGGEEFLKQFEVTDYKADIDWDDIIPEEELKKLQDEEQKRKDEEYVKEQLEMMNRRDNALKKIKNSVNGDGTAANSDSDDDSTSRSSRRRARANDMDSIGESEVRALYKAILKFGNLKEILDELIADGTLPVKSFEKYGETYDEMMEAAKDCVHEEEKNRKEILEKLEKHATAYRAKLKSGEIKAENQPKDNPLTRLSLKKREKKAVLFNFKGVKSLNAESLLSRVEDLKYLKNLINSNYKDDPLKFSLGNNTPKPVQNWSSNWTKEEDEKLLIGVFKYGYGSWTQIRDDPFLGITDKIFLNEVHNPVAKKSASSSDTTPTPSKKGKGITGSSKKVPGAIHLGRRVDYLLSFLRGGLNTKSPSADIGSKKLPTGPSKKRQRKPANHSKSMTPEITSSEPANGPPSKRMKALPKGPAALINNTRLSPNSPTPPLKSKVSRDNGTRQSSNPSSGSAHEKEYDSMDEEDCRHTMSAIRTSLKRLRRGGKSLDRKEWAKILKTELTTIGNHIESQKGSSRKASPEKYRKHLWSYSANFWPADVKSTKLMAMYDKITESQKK

| SMILES | Percent Effect [%] |
| --- | --- |
| Cc1ccc(N2CC3(COCCN(Cc4nccs4)C3)OCC2=O)s1 (stereo not given) | -11.1 |
| CCOCCCn1c(NC(=O)c2cnn(C)c2)nc2ccccc21 | -2.58 |
| CCn1nnc2cc(C(=O)N3CCCC3Cn3cc(C)cn3)ccc21 (stereo not given) | 0.343 |
| CN(C)CC1CSCCCN1C(=O)c1ccc(C(C)(C)C)cc1 (stereo not given) | -4.54 |
| CS(=O)(=O)CC(=O)N1C[C@H]2CCC[C@@]2(COCc2ccccn2)C1 | 0.642 |
| COc1ccccc1CN(C)C(=O)c1cc(CN2CCC(O)CC2)on1 | 100 |
| COCC(O)CNC(=O)c1coc(COc2ccc3sc(C)nc3c2)n1 (stereo not given) | -1.23 |
| CCc1n[nH]c(C2CN(Cc3nccn3CC)CCO2)n1 (stereo not given) | -16.2 |
| COc1ccc(-n2ccc(C(=O)N3CCN(C)CC3C)n2)cc1 (stereo not given) | -5.54 |
| c1ccc(-c2noc(CNC3CCc4ncnn4C3)n2)nc1 (stereo not given) | -1.02 |
| Cc1cc(=O)n2ncnc2n1CC(O)c1cc(F)ccc1F (stereo not given) | -3.49 |
| CSc1ccc(C(CNC(=O)C2CC2)N2CCc3sccc3C2)cc1 (stereo not given) | 4.76 |
| CS(=O)(=O)NC[C@H]1OC[C@@H]2CCN(Cc3ccc(F)cc3)C[C@@H]21 | -6.75 |
| COc1ccc(CNC(=O)CNc2cc3c(cc2Cl)OCCCO3)cc1 | -1.22 |
| CCOCCOc1ccccc1C(=O)N1CCCC(c2ncc[nH]2)C1 (stereo not given) | -11.5 |
| CC(O)CN1CCN(C(=O)c2cc3ccccc3c(=O)[nH]2)CC1 (stereo not given) | 12.2 |
| CCN1CCC(NC(=O)CN2CCCC2Cn2nc(C)cc2C)CC1 (stereo not given) | 0.399 |
| CCc1ccc(OCC(O)CN2CCN(S(C)(=O)=O)CC2)cc1 (stereo not given) | -21.6 |
| O=C1CCCN1CC1CN(C(=O)CC2CCCC2)Cc2nccn2C1 (stereo not given) | -9.36 |
| Cc1nc(C2CCN(C(=O)c3cccnc3)CC2)c2sccn12 | -6.97 |
